Where “and” joins values, the source holds several entries; their conditions need not be identical. Equal entries are not always repeated. Inconclusive results are not listed. Calls of active or inactive are those of the source. Unless noted, the call rests on the fitted dose curve; in most records, active means well fitted curve in the direction sought with a large enough effect; inconclusive means small, poorly fitted or top-dose-only effect, or another doubt; inactive means no such curve, though single readings can be large; an effect the other way counts as inactive or inconclusive.
How the values were obtained:
[1] = Cell Viability - MRC5 (AID 434; calls by dose curve;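 further: potency means the concentration at half of the fitted maximal effect; potency reflects cytotoxicity seen as loss of intracellular ATP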); conditions: MRC5 lung fibroblast viability, qHTS
Summary of the method: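 MRC5 normal human lung fibroblasts, 1500 cells/well, exposed to compound for 40 hr at 37 C. Cellular ATP was read by CellTiter-Glo luminescence; data normalized to DMSO and 100 uM tamoxifen, with AC50 from Hill fits.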

[2] = Cell Viability - HUV-EC-C (AID 542); conditions: HUV-EC-C endothelial cell viability, qHTS; series mostly up to 92.2 µM; further: on the % scale 0 is the no-effect control and ±100 the full control effect; nearly all actives have a fitted effect of over 35% in size
Summary of the method: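 qHTS cytotoxicity: HUV-EC-C, 1000 cells/well, 5 hr settle, compound 40 hr 37 °C, CellTiter-Glo, luminescence. AC50 via Hill equation.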

[3] = Cellular Toxicity (caspase-3) HepG2 (AID 654); conditions: HepG2 caspase-3 activation, luminescence; series mostly up to 92.2 µM;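 further: cells exposed to compound for 16 hours before reading; 0% = DMSO alone and 100% = caspase signal from 100 µM tamoxifen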
Summary of the method: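 Cells plated 5 hr at 37 °C, compound added, incubated 16 hr at 37 °C. Caspase-Glo 3/7 reagent followed, 20 min at room temperature, then luminescence read. Activation scored as signal increase; AC50 from Hill fit.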

[4] = Cellular Toxicity (caspase-3) HUV-EC-C (AID 656); conditions: HUV-EC-C cells, caspase-3 activation (apoptosis); series mostly up to 92.2 µM
Summary of the method: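 Luminescent caspase-3/7 activation (aminoluciferin substrate cleavage) in HUV-EC-C cells after 16 hr compound exposure, 37°C. Signal normalized to DMSO basal and 100 uM tamoxifen as 100%; AC50 from concentration-response fitted with the Hill equation.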

[5] = Cellular Toxicity (caspase-3) SHSY5Y (AID 657); conditions: SH-SY5Y caspase-3 activation; series mostly up to 91.7 µM
Summary of the method: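 Luminescent caspase-3/7 readout (aminoluciferin release) in SH-SY5Y cells after 16 h compound exposure in complete medium. Activity scaled between DMSO basal and 10 uM staurosporine as 100%; concentration-response fitted to Hill equation for AC50.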

[6] = Cellular Toxicity (caspase-3) Mesangial (AID 660); conditions: mesangial cells, normalized: DMSO 0%, 100 µM tamoxifen 100%; series mostly up to 91.7 µM;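 further: combined caspase 3 and 7 activity read by Caspase-Glo luminescence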
Summary of the method: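 Mesangial cells, 1000/well, 5 h settle at 37 °C; compound 16 h, 37 °C; Caspase-Glo 3/7 reagent 20 min RT; luminescence. Norm.: DMSO = 0%, tamoxifen 100 uM = 100%. AC50, Hill fit.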

[7] = Cellular Toxicity (caspase-3) SK-N-SH (AID 661); conditions: SK-N-SH caspase-3 activation, qHTS, DMSO as zero, staurosporine as full; series mostly up to 91.7 µM
Summary of the method: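 Human neuroblastoma SK-N-SH, 1500 cells/well, 5 hr pre-incubation, then compound 16 hr, 37 °C. Caspase-Glo 3/7 reagent, 1 hr RT, luminescence. Norm. to DMSO/10 uM staurosporine; Hill-fit AC50.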

[8] = Cellular Toxicity (caspase-3) H-4-II-E (AID 663); conditions: H-4-II-E rat hepatoma; Potency: caspase-3 activation; series mostly up to 92.2 µM
Summary of the method: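 Rat hepatoma H-4-II-E cells (1500/well) plated 5 hr, then exposed to compound titrations for 16 hr at 37 °C. Caspase-Glo 3/7 luminescence read after 20 min at RT; data normalized to DMSO and 100 uM tamoxifen, AC50 from Hill fits.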

[9] = Cellular Toxicity (caspase-3) N2a (AID 665); conditions: N2a cells, luminescence, normalized: DMSO 0%, 10 µM staurosporine 100%; series mostly up to 92.2 µM;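 further: compound exposure lasted 16 h at 37 °C before readout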
Summary of the method: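 N2a cells, 1500/well, 5 h settle at 37 °C; cpd 16 h, 37 °C; Caspase-Glo 3/7, 1 h RT; luminescence. Norm: DMSO = 0, 10 uM staurosporine = 100%. AC50, Hill fit.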

[10] = Cellular Toxicity (caspase-3) NIH 3T3 (AID 666); conditions: NIH 3T3 caspase-3 activation, apoptosis/toxicity, 0% DMSO, 100% is 100 µM tamoxifen; series mostly up to 92.2 µM;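 further: 0% = DMSO basal and 100% = 100 µM tamoxifen stimulation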
Summary of the method: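 Luminescence from aminoluciferin released by caspase-3/7 cleavage of a peptide substrate served as read-out. Mouse fibroblast NIH 3T3 cells were exposed to compounds over a concentration range for 16 hours, and AC50 values came from standard Hill modelling.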

[11] = Cellular Toxicity (caspase-3) Renal Proximal Tubule (AID 667); conditions: renal proximal tubule cells, primary cells freshly taken from rat; Potency: caspase-3 activation; series mostly up to 91.7 µM;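 further: cells exposed to compound for 16 hours at 37 °C before detection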
Summary of the method: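 Luminescent caspase 3/7 signal from peptide-aminoluciferin cleavage measures apoptosis in freshly isolated rat kidney proximal tubule cells after 16 h compound exposure. Concentration-response data are normalized to DMSO and 10 uM staurosporine, and AC50 values come from Hill equation fits.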

[12] = MultiTox-Fluor Cytotoxicity Assay - LYMP1-001 - Dead Cells (AID 946); conditions: LYMP1-001 lymphoblastoid cells, dead-cell protease fluorescence; series mostly up to 92.2 µM;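 further: 0% = DMSO and 100% = tetraoctylammonium bromide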
Summary of the method: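 In this qHTS, 15 uM tetraoctylammonium bromide defined 100% and DMSO defined basal activity. Lymphoblastoid cells (LYMP1-001, 2500 per well) received compound for 16 hr at 37 C before a fluorogenic dead-cell substrate readout at 485/520 nm.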

[13] = MultiTox-Fluor Cytotoxicity Assay - LYMP1-003 - Dead Cells (AID 961); conditions: LYMP1-003 lymphoblastoid cells, dead-cell protease fluorescence; series mostly up to 92.2 µM;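 further: 0% = DMSO and 100% = tetraoctylammonium bromide; nearly all actives have a fitted effect of over 70% in size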
Summary of the method: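 Acute toxicity is scored as increased dead-cell protease activity in human lymphoblastoid LYMP1-003 cells after 16 h compound exposure in complete culture medium. Activity is normalized to DMSO basal and 15 uM tetraoctylammonium bromide as full response.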

[14] = MultiTox-Fluor Cytotoxicity Assay - LYMP1-003 - Live Cells (AID 962); conditions: LYMP1-003 lymphoblastoid cells, MultiTox-Fluor live-cell protease fluorescence; series mostly up to 92.2 µM;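 further: 0% = DMSO only and full loss = 92 µM tetraoctylammonium bromide; cytotoxic hits lower the live-cell protease signal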
Summary of the method: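 qHTS, 1536-well; 2500 cells/well LYMP1-003; 5 hr 37 C settle; cpd 16 hr 37 C; MultiTox-Fluor reagent 60 min RT; live-cell protease fluor. 405/510; Hill-fit AC50; tetraoctylammonium bromide pos. ctrl.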

[15] = Cell Viability - LYMP1-003 - Assay at 24 hr (AID 963); conditions: LYMP1-003 lymphoblastoid cell viability; series mostly up to 92.2 µM;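 further: plate controls were DMSO only for no effect and tetraoctylammonium bromide positive control for full effect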
Summary of the method: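 Cells seeded at 2500/well, 5 hr at 37 C; compounds added; 24 hr at 37 C; CellTiter-Glo added, 30 min room temperature; luminescence read. Decrease in ATP taken as cytotoxicity, AC50 from Hill modelling.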

[16] = Cell Viability - LYMP1-002 - Assay at 24 hr (AID 993); conditions: LYMP1-002 lymphoblastoid cells viability; series mostly up to 92.2 µM; further: on the % scale 0 is the no-effect control and ±100 the full control effect
Summary of the method: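 Cells plated 2500/well, 5 hr 37 C; compounds added, 24 hr 37 C; CellTiter-Glo added, 30 min RT; luminescence read. Tetraoctylammonium bromide positive control. Hill-equation AC50.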

[17] = qHTS Assay for Identification of Small Molecule Inducers of Hypoxia Response (AID 2120; active means well fitted curve in the direction sought with a large enough effect in the signal ratio, with a control signal flat, not every such curve was filed as active; the % refers to the signal ratio; further: 0% is about no effect); conditions: hypoxia response reporter cells, beta-lactamase ratio readout; series mostly up to 104 µM
Summary of the method: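 ME-180 HRE-bla cells plated in Opti-MEM/0.5% dialyzed FBS, rested 4-5 h, then dosed with compound titrations by pin tool. After 17 h at 37 degrees C, CCF4 dye loaded 2.5 h at RT; 460/530 nm ratio gave %Activity and AC50.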

[18] = biological target: Peroxisome proliferator-activated receptor alpha (Homo sapiens) (UniProt Q07869); experiment: qHTS assay for small molecule agonists of the peroxisome proliferator-activated receptor alpha (PPARalpha) signaling pathway (AID 651778); conditions: PathHunter PPARalpha complementation, chemiluminescence, 6 h; max response: hits give high values; further: % of control where 0% means no effect
Summary of the method: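 Enzyme-fragment complementation assay in which ligand-bound PPARalpha translocates and forms an active enzyme that generates chemiluminescence. Cells were plated overnight, exposed to compound for 6 hr at 37 C, and then given detection reagent for 60 min at room temperature.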

[19] = qHTS assay for small molecule agonists of the antioxidant response element (ARE) signaling pathway measured by Nrf2-dependant transcriptional activity - cell viability counter screen (AID 720653; active means well fitted curve in the direction sought with a large enough effect in the repeat runs; an effect the other way counts as inactive or inconclusive; further: on the % scale 0 is the no-effect control and ±100 the full control effect); conditions: ARE-bla HepG2 viability, CellTiter-Glo ATP luminescence, 16 h; max response: hits give low values
Summary of the method: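 ARE-bla HepG2 cells treated with compounds for 16 h at 37C; this counter screen measures viability as intracellular ATP by CellTiter-Glo luminescence after 30 min at room temperature.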

[20] = qHTS assay for cell viability of the p53RE-bla HCT-116 cell line (AID 743292); conditions: p53RE-bla HCT-116 viability, ATP luminescence, 16 h; series mostly up to 95 µM; further: on the % scale 0 is the no-effect control and ±100 the full control effect; nearly all actives have a fitted effect of over 55% in size
Summary of the method: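 Compound-exposed HCT-116 (p53RE-bla) cells, 4,000 per well, were kept 16 h at 37 C following a 5 h preincubation. Cell number was estimated from total ATP by CellTiter-Glo luminescence read after 30 min at room temperature.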

Sequence of Peroxisome proliferator-activated receptor alpha (Homo sapiens) (Q07869 whole entry, looked up, the tested form may be a part): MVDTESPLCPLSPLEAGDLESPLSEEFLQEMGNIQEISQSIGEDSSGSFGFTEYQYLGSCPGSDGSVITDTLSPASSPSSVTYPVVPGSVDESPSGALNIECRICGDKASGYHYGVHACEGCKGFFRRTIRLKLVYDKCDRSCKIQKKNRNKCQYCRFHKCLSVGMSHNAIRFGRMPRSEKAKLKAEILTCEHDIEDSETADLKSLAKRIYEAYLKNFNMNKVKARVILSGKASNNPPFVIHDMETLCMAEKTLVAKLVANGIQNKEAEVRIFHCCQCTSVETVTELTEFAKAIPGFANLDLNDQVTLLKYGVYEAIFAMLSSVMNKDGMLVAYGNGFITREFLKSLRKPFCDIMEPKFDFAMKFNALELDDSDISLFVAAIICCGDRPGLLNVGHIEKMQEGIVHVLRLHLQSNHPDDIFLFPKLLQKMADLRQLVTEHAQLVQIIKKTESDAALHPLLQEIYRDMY

C[Si](C)(C)Cl
inactive: Potency [1] > 92 µM | Potency [2] | Potency [3] | Potency [4] | Potency [5] | outcome [6] | outcome [7] | Potency [8] | outcome [9] | outcome [10] | Potency [11] | Potency [12] | Potency [13] | Potency [14] | Potency [15] | Potency [16] | Potency [17] | max response [18] -1.44% | max response [19] -8.15% | Potency [20]

O=C(Cl)c1ccc([N+](=O)[O-])cc1
inactive: Potency [1] > 92 µM | Potency [2] | Potency [3] | Potency [4] | Potency [5] | outcome [6] | outcome [7] | Potency [8] | outcome [9] | outcome [10] | Potency [11] | Potency [12] | Potency [13] | Potency [14] | Potency [15] | Potency [16] | Potency [17] | max response [18] -4.65% | max response [19] 1.64% | Potency [20]

c1ccncc1
inactive: Potency [1] > 92 µM | Potency [2] | Potency [3] | Potency [4] | Potency [5] | outcome [6] | outcome [7] | Potency [8] | outcome [9] | outcome [10] | Potency [11] | Potency [12] | Potency [13] | Potency [14] | Potency [15] | Potency [16] | Potency [17] | max response [18] -4.5% | max response [19] -7.78% | Potency [20]

Cc1cc(=O)oc2cc(O)cc(O)c12
inactive: Potency [1] > 92 µM | Potency [2] | Potency [3] | Potency [4] | Potency [5] | outcome [6] | outcome [7] | Potency [8] | outcome [9] | outcome [10] | Potency [11] | Potency [12] | Potency [13] | Potency [14] | Potency [15] | Potency [16] | Potency [17] | max response [18] 0.255% | max response [19] 0.736% | Potency [20]

c1cc2c3c(c1)ccc1cccc(c13)C2
inactive: Potency [1] > 92 µM | Potency [2] | Potency [3] | Potency [4] | Potency [5] | outcome [6] | outcome [7] | Potency [8] | outcome [9] | outcome [10] | Potency [11] | Potency [12] | Potency [13] | Potency [14] | Potency [15] | Potency [16] | Potency [17] | max response [18] 6.26% | max response [19] -4.5% | Potency [20]

CN(C)c1ccc(Cc2ccc(N(C)C)cc2)cc1
inactive: Potency [1] > 92 µM | Potency [2] | Potency [3] | Potency [4] | Potency [5] | outcome [6] | outcome [7] | Potency [8] | outcome [9] | outcome [10] | Potency [11] | Potency [12] | Potency [13] | Potency [14] | Potency [15] | Potency [16] | Potency [17] | max response [18] 1.98% and -1.9% | max response [19] -17.1% and 8.5% | Potency [20]

From PubChem BioAssay (NCATS)
